What all share (test): NCI-60 one-dose screen, 48 h (100 = growth as untreated, 0 = no growth, -100 = all killed)
What all share (details): 10 µM unless noted

Assay [1] deals with NCI-H226 lung.
Assay [2] concerns NCI-H322M lung.
The test system of assay [3] is HOP-62 NSCLC.
Assay [4] has as its system NCI-H460 lung.
The subject of assay [5] is HOP-92 NSCLC.
For assay [6], the system named is NCI-H522 lung.
The subject of assay [7] is A549/ATCC NSCLC.
Assay [8] concerns 786-0 renal.
The subject of assay [9] is COLO 205 colon.
In assay [10] the test system is NCI-H23 lung.

Structures are written as SMILES. Compounds without any hit were thinned out: in the full panel of roughly 83,000, 20% have a hit.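 Interpretation: 100, growth as untreated; towards 0, rising growth inhibition; 0, no net growth; 0 to -100, cell death. Compounds scoring below 10 were considered active.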 A number with no mark means an inactive call. Calls of active or inactive are those of the source.

Consider `COc1cc2c(c(OC)c1OC)C(=O)CC(c1cccc(NC(=O)c3cc(NC(=O)[C@H](C)N)ccc3Cl)c1)O2` (stereo not given in full), for which the growth in assay [1] is 48.9%; in [2], 81.2%; in [3], 79.1%; in [4] it was 51.4%; in assay [5] it was 17.9%; in [6], 1.34% (active). Also, the growth is 56% in [7], 45% in [8] and 74.5% in assay [9].
Take `Nc1nc(-c2ccccc2)c(N=Nc2ccc([N+](=O)[O-])cc2Cl)s1`: the growth in assay [1] is 77.5%; in assay [2], 101%; in assay [3] it was 101%; in assay [4], 74.1%; in assay [5], 41.1%; in assay [6], 48.8%. In addition, the growth in assay [7] was 89.8%; in assay [8], 94.9%; in assay [9], 97.6%.
Turning to `Cn1cc(-c2cc(N)n3nc(-c4cn(C)c5ccccc45)cc3n2)c2cc(Cl)ccc21`, the growth is 21.5% in assay [1]; -1.12% (active) in assay [2]; -52.1% (active) in assay [3]; -50.2% (active) in [4]; -58.2% (active) in [5]; -62.7% (active) in assay [6]. In addition, the growth was 2.54% (active) in assay [7], -86% (active) in [8] and -80.1% (active) in [9].
In the case of `Cc1cc2nc3c([nH]c2cc1C)c1ccc(=O)cc1n3CCN(C)C`, the growth in assay [10] was 38.8%; in assay [2] it was 39.9%; in assay [3], 43.2%; in assay [6], 19.8%; in assay [7], 28.4%; in assay [8], 49.1%. Moreover, the growth in assay [9] was 10.8%.
For the compound `COc1ccc2[nH]cc(-c3nnc(N)nc3-c3cn(C)c4ncc(Br)cc34)c2c1`, the growth is 91.7% in [1]; 77.9% in [2]; 70.2% in assay [3]; 83.1% in assay [4]; 6.98% (active) in assay [5]; 50.3% in [6]. Further, the growth in assay [7] was 84.3%; in [8] it was 52.5%; in assay [9] it was 102%.
`C#C[C@]1(O)CC[C@H]2[C@@H]3CC=C4c5sc(-c6ccc([N+](=O)[O-])cc6)nc5CC[C@]4(C)[C@H]3CC[C@@]21C`: the growth in assay [1] was 71.6%; in [2], 25.5%; in assay [3], 23.5%; in assay [4], -47.9% (active); in assay [5] it was 42.9%; in assay [6], -5.59% (active). The growth in assay [7] is 29.6%; in assay [8], 18.3%; in [9], -70% (active).
`COc1cc(-c2nc3ccc(C)cc3[nH]2)ccc1OCc1nnc(-c2ccc(Br)cc2)o1`: the growth was 57.5% in [1]; 65.6% in [2]; 48% in [3]; 31.3% in assay [4]; 18.8% in assay [5]; 8.24% (active) in assay [6]. Also, the growth was 49.8% in assay [7], -50.8% (active) in assay [8] and 3.01% (active) in [9].
Regarding `CC(=O)OCC1OC(OC2C(COC(C)=O)OC(n3cc(COc4ccc5ccc(=O)oc5c4)nn3)C(OC(C)=O)C2OC(C)=O)C(OC(C)=O)C(OC(C)=O)C1OC(C)=O` (stereo not given), the growth is 101% in [1]; 103% in assay [2]; 103% in assay [3]; 108% in [4]; 94.4% in [5]; 71.3% in assay [6]. Moreover, the growth was 112% in [7], 96.4% in assay [8] and 116% in assay [9].
With `CCN(CC)c1ccnc(CNCCSC(c2ccccc2)(c2ccccc2)c2ccc(C)cc2)c1`, the growth is -78.7% (active) in assay [10]; -89.5% (active) in assay [3]; -83.9% (active) in [5]; -80.3% (active) in [6]; -86.8% (active) in assay [7]; -93.1% (active) in assay [8]. For the same compound, the growth in assay [9] was -76.6% (active).
For the compound `CC1(C)CC[C@]2(C(=O)O)CC[C@]3(C)C(=CCC4[C@@]5(C)C[C@@H](O)[C@@H]6OC(c7ccccc7Br)OC[C@@]6(C)C5CC[C@]43C)C2C1` (stereo not given in full), the growth is 26.7% in assay [1]; 21.2% in assay [2]; 30.3% in assay [3]; 4.53% (active) in assay [4]; -1.51% (active) in assay [5]; 12.1% in [6]. Moreover, the values for the growth in assay [7], in assay [8] and in [9] were 16.6%, 24.9% and -36.9% (active), respectively.
Consider `CC1(C)CC[C@]2(C(=O)O)CC[C@]3(C)C(=CCC4[C@@]5(C)C[C@@H](O)[C@@H]6OC(c7ccc(F)cc7)OC[C@@]6(C)C5CC[C@]43C)C2C1` (stereo not given in full), for which the growth in [1] is 34.4%; in assay [2], 29%; in assay [3] it was 47.5%; in [4], 15.7%; in [5] it was 1.62% (active); in assay [6] it was 8.38% (active). Further, the growth is 17% in assay [7], 39.6% in [8] and -2.36% (active) in assay [9].
With `C#C[C@]1(O)CC[C@H]2[C@@H]3CC=C4c5sc(-c6ccc(O)c(O)c6)nc5CC[C@]4(C)[C@H]3CC[C@@]21C`, the growth in [1] is -65.4% (active); in assay [2] it was -79.6% (active); in assay [3], -83.1% (active); in assay [4] it was -77.6% (active); in [5], -53.8% (active); in assay [6], -77.1% (active). Besides, the growth was -78.6% (active) in assay [7], -88.3% (active) in [8] and -80.2% (active) in [9].
As for `Cn1cc(-c2cc(N)n3nc(-c4cn(C)c5ccc(Cl)cc45)cc3n2)c2ccccc21`, the growth in assay [1] is 105%; in assay [2] it was 103%; in [3], 115%; in assay [4], 115%; in [5], 133%; in assay [6] it was 100%. Besides, the growth in [7] is 107%; in [8], 88.4%.
As to `Cn1cc(-c2cc3nc(-c4c[nH]c5ccc(Br)cc45)cc(N)n3n2)c2ccccc21`, the growth is -35% (active) in [1]; -48.8% (active) in assay [2]; -74.4% (active) in [3]; -52.9% (active) in assay [4]; -73.6% (active) in assay [5]; -68.9% (active) in [6]. The values for the growth in [7] and in assay [8] were -71.7% (active) and -89.6% (active), respectively.

These data come from PubChem BioAssay (NCI).
